According to the supplement of paper PMC12636033:
± gives the standard deviation of the averaged measurements. The full ranking holds about 33,000 sequences; the median of “E-score (rank enrichment, -0.5 to 0.5)” is about -0.0075, and the highest 2% start at about 0.23. This excerpt belongs to a sample that is enriched for the highest values.

tested on: WT Max(13-93) synthetic (M65Nle); assay: PBM 8-mer E-score (E-score (rank enrichment, -0.5 to 0.5)); higher = stronger preferential binding
Description: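 Protein binding microarray (universal PBM chip covering all 10-mers in fixed probe flanks) with chemically synthesized human Max(13-93) bHLH-LZ analogs (not full-length Max) bearing noncanonical residues (hArg, Tha, Aib, Nle at 65) and aromatic Cys staples. Read-out per 8-mer (and its reverse complement): E-score (rank-based enrichment, -0.5 to 0.5) and Z-score of median probe intensity.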

**Q.** How did the “PBM 8-mer E-score” value turn out when CCTACACG was run?
**A.** Its value is -0.0643 ± 0.072.

**Q.** CGCTGTCA was tested. Which “PBM 8-mer E-score” value did it give?
**A.** The value was -0.225 ± 0.066.

**Q.** For AGCAGCTA, which “PBM 8-mer E-score” value is on record?
**A.** Its value is -0.199 ± 0.04.

**Q.** For ACAGAACG, which “PBM 8-mer E-score” value is on record?
**A.** Its value is -0.0169 ± 0.0023.

**Q.** Which “PBM 8-mer E-score” value does the source give for AACATAAT here?
**A.** The value was 0.252 ± 0.011.

**Q.** With CGACACCG as the sequence, how does the “PBM 8-mer E-score” value read?
**A.** The value was -0.265 ± 0.12.

**Q.** How did the “PBM 8-mer E-score” value turn out when ACGTGCGA was run?
**A.** The value was 0.229 ± 0.046.

**Q.** How did the “PBM 8-mer E-score” value turn out when ATCGGCCA was run?
**A.** Its value is -0.199 ± 0.054.

**Q.** With CCGCAGAG as the sequence, how does the “PBM 8-mer E-score” value read?
**A.** Its value is -0.0777 ± 0.023.

**Q.** ACAGCATC was tested. Which “PBM 8-mer E-score” value did it give?
**A.** Its value is 0.0804 ± 0.099.

**Q.** How did the “PBM 8-mer E-score” value turn out when AAGGAGCC was run?
**A.** The value was -0.118 ± 0.072.

**Q.** Which “PBM 8-mer E-score” value does the source give for AACAGTTG here?
**A.** The value was -0.0604 ± 0.064.

**Q.** With AAAGGATC as the sequence, how does the “PBM 8-mer E-score” value read?
**A.** Its value is -0.108 ± 0.042.

**Q.** How did the “PBM 8-mer E-score” value turn out when ATACCACG was run?
**A.** The value was 0.255 ± 0.015.

**Q.** With ATCATTAA as the sequence, how does the “PBM 8-mer E-score” value read?
**A.** The value was 0.238 ± 0.023.

**Q.** With TCGGTTCA as the sequence, how does the “PBM 8-mer E-score” value read?
**A.** Its value is -0.0182 ± 0.1.

**Q.** With AGAATAAA as the sequence, how does the “PBM 8-mer E-score” value read?
**A.** Its value is 0.262 ± 0.034.

**Q.** AATTAATC was tested. Which “PBM 8-mer E-score” value did it give?
**A.** Its value is 0.0672 ± 0.11.

**Q.** Which “PBM 8-mer E-score” value does the source give for GCGTGTTA here?
**A.** Its value is 0.242 ± 0.043.

**Q.** How did the “PBM 8-mer E-score” value turn out when GTGTGCTA was run?
**A.** The value was 0.0416 ± 0.009.

**Q.** For CTATGGTC, which “PBM 8-mer E-score” value is on record?
**A.** Its value is -0.0873 ± 0.11.

**Q.** ACCTCAAT was tested. Which “PBM 8-mer E-score” value did it give?
**A.** The value was -0.0496 ± 0.16.

**Q.** Which “PBM 8-mer E-score” value does the source give for ACGTGTGA here?
**A.** Its value is 0.192 ± 0.054.

**Q.** How did the “PBM 8-mer E-score” value turn out when TCAGTACA was run?
**A.** The value was -0.0447 ± 0.075.

**Q.** CTGTTATA was tested. Which “PBM 8-mer E-score” value did it give?
**A.** Its value is 0.055 ± 0.085.

**Q.** AGATGTGA was tested. Which “PBM 8-mer E-score” value did it give?
**A.** Its value is 0.16 ± 0.038.

**Q.** For ATGATGCC, which “PBM 8-mer E-score” value is on record?
**A.** Its value is -0.00394 ± 0.018.

**Q.** How did the “PBM 8-mer E-score” value turn out when ACTATATA was run?
**A.** The value was 0.274 ± 0.0075.

**Q.** Which “PBM 8-mer E-score” value does the source give for AATGCAAA here?
**A.** The value was 0.143 ± 0.091.

**Q.** GGCGGGAA was tested. Which “PBM 8-mer E-score” value did it give?
**A.** The value was 0.0202 ± 0.047.

**Q.** Which “PBM 8-mer E-score” value does the source give for CGCTGTGA here?
**A.** The value was -0.0883 ± 0.11.

**Q.** Which “PBM 8-mer E-score” value does the source give for CGTACCAG here?
**A.** Its value is -0.0661 ± 0.0056.

**Q.** For ATTTCTAC, which “PBM 8-mer E-score” value is on record?
**A.** The value was 0.247 ± 0.043.

**Q.** For CCCCCAGG, which “PBM 8-mer E-score” value is on record?
**A.** Its value is -0.289 ± 0.17.

**Q.** CCCTATTC was tested. Which “PBM 8-mer E-score” value did it give?
**A.** Its value is 0.0618 ± 0.016.

**Q.** With CCACGAGA as the sequence, how does the “PBM 8-mer E-score” value read?
**A.** The value was 0.0679 ± 0.15.

**Q.** AATGTATG was tested. Which “PBM 8-mer E-score” value did it give?
**A.** The value was 0.255 ± 0.086.

**Q.** ATGTGTAC was tested. Which “PBM 8-mer E-score” value did it give?
**A.** Its value is 0.184 ± 0.011.

**Q.** How did the “PBM 8-mer E-score” value turn out when GTGTTATA was run?
**A.** Its value is 0.215 ± 0.0088.

**Q.** With ACAATTCA as the sequence, how does the “PBM 8-mer E-score” value read?
**A.** Its value is 0.0972 ± 0.033.

**Q.** How did the “PBM 8-mer E-score” value turn out when GAACAACA was run?
**A.** Its value is 0.0194 ± 0.12.

**Q.** For ATGCATCA, which “PBM 8-mer E-score” value is on record?
**A.** The value was 0.254 ± 0.0073.

**Q.** With CATTGGCA as the sequence, how does the “PBM 8-mer E-score” value read?
**A.** Its value is -0.0219 ± 0.039.

**Q.** How did the “PBM 8-mer E-score” value turn out when TGTACACA was run?
**A.** Its value is 0.159 ± 0.071.

**Q.** With CGCATGCC as the sequence, how does the “PBM 8-mer E-score” value read?
**A.** The value was 0.141 ± 0.068.

**Q.** AATTATCC was tested. Which “PBM 8-mer E-score” value did it give?
**A.** Its value is 0.0573 ± 0.0067.

**Q.** For AACGTGAG, which “PBM 8-mer E-score” value is on record?
**A.** Its value is 0.132 ± 0.048.

**Q.** AGGCCCTC was tested. Which “PBM 8-mer E-score” value did it give?
**A.** Its value is 0.00332 ± 0.043.

**Q.** How did the “PBM 8-mer E-score” value turn out when AGCAATGC was run?
**A.** Its value is 0.12 ± 0.09.

**Q.** ATAACATG was tested. Which “PBM 8-mer E-score” value did it give?
**A.** Its value is 0.231 ± 0.01.

**Q.** TCATACGA was tested. Which “PBM 8-mer E-score” value did it give?
**A.** Its value is 0.115 ± 0.021.

**Q.** With CTCTAATC as the sequence, how does the “PBM 8-mer E-score” value read?
**A.** The value was -0.0502 ± 0.086.

**Q.** With ACGTCGAC as the sequence, how does the “PBM 8-mer E-score” value read?
**A.** Its value is 0.0127 ± 0.076.

**Q.** CCCTCCCC was tested. Which “PBM 8-mer E-score” value did it give?
**A.** Its value is 0.171 ± 0.15.

**Q.** How did the “PBM 8-mer E-score” value turn out when CCGTGGCC was run?
**A.** Its value is -0.112 ± 0.013.

**Q.** For AAACATGG, which “PBM 8-mer E-score” value is on record?
**A.** The value was 0.2074 ± 0.0013.

**Q.** With CTTTCTAA as the sequence, how does the “PBM 8-mer E-score” value read?
**A.** The value was 0.0817 ± 0.047.

**Q.** How did the “PBM 8-mer E-score” value turn out when AAGTCCGC was run?
**A.** The value was -0.204 ± 0.041.

**Q.** For CCGCCCCC, which “PBM 8-mer E-score” value is on record?
**A.** Its value is -0.124 ± 0.051.

**Q.** For AAAAGTAA, which “PBM 8-mer E-score” value is on record?
**A.** Its value is 0.157 ± 0.0098.

**Q.** For GGACATTA, which “PBM 8-mer E-score” value is on record?
**A.** Its value is 0.0724 ± 0.14.

**Q.** For AACGTGAT, which “PBM 8-mer E-score” value is on record?
**A.** The value was 0.268 ± 0.014.

**Q.** With AAACTATA as the sequence, how does the “PBM 8-mer E-score” value read?
**A.** Its value is 0.144 ± 0.062.

**Q.** GGTAAAAA was tested. Which “PBM 8-mer E-score” value did it give?
**A.** Its value is -0.00424 ± 0.074.

**Q.** Which “PBM 8-mer E-score” value does the source give for AAATCCAC here?
**A.** The value was 0.116 ± 0.058.

**Q.** AGTTATAA was tested. Which “PBM 8-mer E-score” value did it give?
**A.** Its value is 0.132 ± 0.08.

**Q.** ACAGTATG was tested. Which “PBM 8-mer E-score” value did it give?
**A.** The value was 0.135 ± 0.041.

**Q.** With ATCAGACG as the sequence, how does the “PBM 8-mer E-score” value read?
**A.** The value was -0.142 ± 0.13.

**Q.** For TCGCTGAA, which “PBM 8-mer E-score” value is on record?
**A.** Its value is -0.0377 ± 0.086.

**Q.** How did the “PBM 8-mer E-score” value turn out when TATCATGA was run?
**A.** The value was 0.272 ± 0.0036.

**Q.** GGAGTGCC was tested. Which “PBM 8-mer E-score” value did it give?
**A.** The value was -0.11 ± 0.012.

**Q.** Which “PBM 8-mer E-score” value does the source give for ATATTAAC here?
**A.** The value was 0.218 ± 0.013.

**Q.** For AATTATCG, which “PBM 8-mer E-score” value is on record?
**A.** The value was 0.132 ± 0.064.

**Q.** GCGTGTAC was tested. Which “PBM 8-mer E-score” value did it give?
**A.** Its value is 0.125 ± 0.015.

**Q.** How did the “PBM 8-mer E-score” value turn out when CCTTTAGC was run?
**A.** Its value is -0.065 ± 0.16.

**Q.** With AGGTGTTA as the sequence, how does the “PBM 8-mer E-score” value read?
**A.** The value was 0.0454 ± 0.019.

**Q.** ACACGTAT was tested. Which “PBM 8-mer E-score” value did it give?
**A.** Its value is 0.192 ± 0.027.

**Q.** Which “PBM 8-mer E-score” value does the source give for ACCAATAT here?
**A.** The value was 0.175 ± 0.057.

**Q.** How did the “PBM 8-mer E-score” value turn out when CGCACAGC was run?
**A.** Its value is -0.171 ± 0.087.

**Q.** How did the “PBM 8-mer E-score” value turn out when CATACACA was run?
**A.** The value was 0.228 ± 0.099.

**Q.** AGATAATC was tested. Which “PBM 8-mer E-score” value did it give?
**A.** The value was -0.146 ± 0.023.

**Q.** How did the “PBM 8-mer E-score” value turn out when CAACCGGC was run?
**A.** The value was -0.263 ± 0.061.

**Q.** How did the “PBM 8-mer E-score” value turn out when AACATGTA was run?
**A.** Its value is 0.23 ± 0.087.

**Q.** Which “PBM 8-mer E-score” value does the source give for ATGCGCAA here?
**A.** The value was 0.1417 ± 0.00042.

**Q.** Which “PBM 8-mer E-score” value does the source give for CACATGGG here?
**A.** Its value is 0.276 ± 0.0049.

**Q.** How did the “PBM 8-mer E-score” value turn out when CTACTAAC was run?
**A.** The value was 0.279 ± 0.095.
